# In PubChem BioAssay (NCATS):
# Where “and” joins values, the source holds several entries; their conditions need not be identical. Identical values can stand only once. Values without a mark were called inactive. Inconclusive results are not listed. A call without a number means that no potency is given here. Calls of active or inactive are those of the source. Calls follow the shape of the dose curve; as a rule, active = well fitted curve in the direction sought with a large enough effect; inconclusive = small, poorly fitted or top-dose-only effect, or another doubt; inactive = no such curve, though single readings can be large; an effect the other way counts as inactive or inconclusive.
# Assays:
# [1] = molecular target: Glutathione peroxidase 1 (Homo sapiens) (UniProt P07203); assay: Primary qHTS Assay for Inhibitors of Recombinant Selenoprotein Glutathione Peroxidase 1 (GPX1) (AID 1845191); also: nearly all actives have a fitted effect of over 65% in size
# In short: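 GR-coupled assay: compounds preincubated 30 min at room temperature with GPX1, then reaction started with CHP; final 10 nM GPX1, 1 mM GSH, 0.5 mM CHP, 0.5 mM NADPH, 100 nM GR, 0.01% BSA, pH 7.5 Tris buffer. NADPH fluorescence (340/450 nm) read at 0 and 15 min.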
# [2] = molecular target: Phospholipid hydroperoxide glutathione peroxidase GPX4 (Homo sapiens) (UniProt P36969); assay: Primary qHTS Assay for Inhibitors of Recombinant Selenoprotein Glutathione Peroxidase 4 (GPX4) (AID 1845192); also: nearly all actives have a fitted effect of over 65% in size; as to activity change, negative = inhibition: series mostly up to about 50 µM
# In short: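 GR-coupled assay: recombinant GPX4 preincubated 30 min with compound at room temperature; final 200 nM GPX4, 1 mM GSH, 0.5 mM cumene hydroperoxide, 0.5 mM NADPH, 100 nM GR, 0.01% BSA, pH 7.5 Tris. NADPH fluorescence (340/450 nm) read at 0 and 15 min.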
# [3] = molecular target: Luciferin 4-monooxygenase (Photinus pyralis) (UniProt P08659); assay: Primary firefly luciferase (FLuc) qHTS assay for identification of artifact compounds. (AID 1845220); also: nearly all actives have a fitted effect of over 60% in size; as to activity change, negative = inhibition: series mostly up to about 54 µM
# In short: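 Titrated compounds were incubated 15 min at RT, protected from light, with luciferin and ATP at 10 uM; reaction started with 10 nM FLuc, luminescence imaged at 5 min, and concentration-response fitted by Hill equation.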
# [4] = Primary fluorescence-based thiol-reactive (MSTI) qHTS assay for identification of artifact compounds. (AID 1845221); also: nearly all actives have a fitted effect of over 65% in size; also: potency is read from the fitted curve at half-maximal effect;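 as to activity change, negative = thiol reactive: series mostly up to about 54 µM; thiol-reactive compounds lower the probe fluorescence signal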
# In short: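 Reactivity toward the thiol probe MSTI (4 uM) is scored by fluorescence at Ex/Em 525/598 nm after 1 h at room temperature. Acetyl-MSTI and MSTI define the activity scale.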
# [5] = system: Nanoluciferase (engineered Oplophorus gracilirostris luciferase); assay: Primary Nanoluciferase (NLuc) qHTS assay for identification of artifact compounds. (AID 1845222); also: potency is read from the fitted curve at half-maximal effect;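 as to activity, negative = inhibition: NLuc secreted into diluted conditioned medium of S16 cells; series mostly up to about 54 µM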
# In short: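 qHTS format, against NLuc in S16 cell-conditioned medium. Nano-Glo substrate 1:100 was added after 15 min at room temperature. Luminescence was taken after a further 5 min.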
# [6] = Primary redox qHTS assay for identification of artifact compounds. (AID 1845223)
# In short: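 Amplex Red (25 uM) and HRP (250 mU/mL) in HBSS, with compounds for 15 min, then 250 uM DTT for 30 min, room temperature, dark. Fluorescence 525/598 nm read; normalized to DMSO and 10 uM DA3003; Hill fit.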
# Glutathione peroxidase 1 (Homo sapiens), sequence (P07203 whole entry, looked up): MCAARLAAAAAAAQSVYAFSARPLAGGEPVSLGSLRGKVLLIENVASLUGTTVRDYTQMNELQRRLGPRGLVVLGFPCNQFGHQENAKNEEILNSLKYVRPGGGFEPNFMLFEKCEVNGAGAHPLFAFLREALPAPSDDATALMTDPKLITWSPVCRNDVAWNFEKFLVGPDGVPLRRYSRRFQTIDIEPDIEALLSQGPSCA
# Phospholipid hydroperoxide glutathione peroxidase GPX4 (Homo sapiens), sequence (P36969 whole entry, looked up): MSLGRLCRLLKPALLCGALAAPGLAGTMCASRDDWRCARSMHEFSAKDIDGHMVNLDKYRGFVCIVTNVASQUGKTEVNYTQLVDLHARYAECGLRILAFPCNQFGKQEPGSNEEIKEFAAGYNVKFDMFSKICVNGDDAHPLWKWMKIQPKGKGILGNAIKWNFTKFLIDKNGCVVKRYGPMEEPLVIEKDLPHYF
smiles,measurement,setting,value
CCC1CC2C(C)=CC3CCCCC3C2(C)C2(OC(=O)C(C)(O)OC2=O)O1 (stereo not given),Potency,[1],inactive
same,Potency,[2],inactive
same,Potency,[3],inactive
same,Potency,[4],inactive
same,Potency,[5],inactive
same,Potency,[6],inactive
C=CC(C)(C)C1(CC2NC(=O)C3CCCN3C2=O)C(=O)Nc2cc3c(cc21)C=CC(C)(C)O3 (stereo not given),Potency,[1],inactive
same,Potency,[2],inactive
same,Potency,[3],inactive
same,Potency,[4],inactive
same,Potency,[5],inactive
same,Potency,[6],inactive
C=CC1(C)CC(O)C2(CCC3C(C)(C(=O)O)CCCC3(C)C2=O)C1 (stereo not given),Potency,[1],inactive
same,Potency,[2],inactive
same,Potency,[3],inactive
same,Potency,[4],inactive
same,Potency,[5],inactive
same,Potency,[6],inactive
C[C@@H]1O[C@@H](O[C@H]2[C@H](OC(=O)C34CCC5(C)C(=CCC6C7(C)CC(O)C(O[C@@H]8O[C@H](C(=O)O)[C@@H](O)[C@H](O)[C@H]8O)C(C)(C(=O)O)C7CCC65C)C3CC(C)(C)CC4O)O[C@H](C)[C@@H](O)[C@@H]2O)[C@H](O)[C@@H](O[C@@H]2OC[C@](O)(CO)[C@H]2O[C@@H]2O[C@H](CO)[C@@H](O)[C@H](O)[C@H]2O)[C@H]1O (stereo not given in full),"activity, negative = inhibition",[1],-10.2% [at 9.52 µM]
same,"activity change, negative = inhibition",[2],-4.3% [at 9.73 µM]
same,"activity change, negative = inhibition",[3],-0.148% [at 11.6 µM]
same,"activity change, negative = thiol reactive",[4],44.4% [at 11.5 µM]
same,"activity, negative = inhibition",[5],0% [at 11.6 µM]
same,redox activity (% of DA3003),[6],3.71% [at 11.5 µM]
C[C@@H]1O[C@@H](O[C@H]2[C@H](OC(=O)[C@]34CCC(C)(C)C[C@H]3C3=CCC5[C@@]6(C)C[C@H](O)[C@H](O[C@@H]7O[C@H](CO[C@@H]8OC[C@H](O)[C@H](O)[C@H]8O)[C@@H](O)[C@H](O)[C@H]7O)C(C)(C)C6CC[C@@]5(C)[C@]3(C)C[C@H]4O)OC[C@@H](O)[C@@H]2O)[C@H](O)[C@H](O[C@@H]2OC[C@](O)(CO)[C@H]2O)[C@H]1O[C@@H]1OC[C@H](O)[C@H](O[C@@H]2OC[C@@H](O)[C@H](O)[C@H]2O)[C@H]1O (stereo not given in full),outcome,[1],inactive [at 9.52 µM]
same,"activity change, negative = inhibition",[2],-0.436% [at 9.73 µM]
same,outcome,[3],inactive [at 11.6 µM]
same,"activity change, negative = thiol reactive",[4],452% [at 11.5 µM]
same,"activity, negative = inhibition",[5],3.55% [at 11.6 µM]
same,redox activity (% of DA3003),[6],10.3% [at 11.5 µM]
O=C(c1ccc(NS(=O)(=O)c2cccc3cccnc23)cc1)N1CCN(CC2CC2)CC1,Potency,[1],inactive
same,Potency,[2],inactive
same,Potency,[3],inactive
same,Potency,[4],inactive
same,Potency,[5],inactive
same,Potency,[6],inactive
CC(C)(O)C1=CCC23COC(C2)C(O)(C(=O)O)CCC13 (stereo not given),Potency,[1],inactive
same,Potency,[2],inactive
same,Potency,[3],inactive
same,Potency,[4],inactive
same,Potency,[5],inactive
same,Potency,[6],inactive
O=C(COc1ccc(Cl)cc1)NC1CCC(NC(=O)COc2ccc(Cl)cc2)CC1 (stereo not given),Potency,[1],inactive
same,Potency,[2],inactive
same,Potency,[3],inactive
same,Potency,[4],inactive
same,Potency,[5],inactive
same,Potency,[6],inactive
CC1(C)OC(=O)C(OCC2CC2)=C1c1ccc(S(C)(=O)=O)cc1,Potency,[1],inactive
same,Potency,[2],inactive
same,Potency,[3],inactive
same,Potency,[4],inactive
same,Potency,[5],inactive
same,Potency,[6],inactive
COC1=CC(=O)O[C@@H](CCc2ccccc2)[C@@H]1O,Potency,[1],inactive
same,Potency,[2],inactive
same,Potency,[3],inactive
same,Potency,[4],inactive
same,Potency,[5],inactive
same,Potency,[6],inactive
C[C@@H]1CC[C@]2(C(=O)O)CC[C@]3(C(=O)O)C(=CCC4[C@@]5(C)CC[C@H](O[C@@H]6O[C@@H](C)[C@H](O[C@@H]7O[C@H](CO)[C@@H](O)[C@H](O)[C@H]7O)[C@@H](O)[C@H]6O)C(C)(C)C5CC[C@]43C)C2[C@H]1C (stereo not given in full),Potency,[1],inactive
same,Potency,[2],inactive
same,Potency,[3],inactive
same,Potency,[4],inactive
same,Potency,[5],inactive
same,Potency,[6],inactive
COc1cc(C2c3cc(O)c(OC)cc3CC(CO)C2CO)ccc1O (stereo not given),Potency,[1],inactive
same,Potency,[2],inactive
same,Potency,[3],inactive
same,Potency,[4],8.26 µM (active)
same,Potency,[5],inactive
same,Potency,[6],inactive
CC(C)=CCC[C@](C)(O[C@@H]1O[C@H](CO[C@@H]2OC[C@@H](O)[C@H](O)[C@H]2O)[C@@H](O)[C@H](O)[C@H]1O)[C@H]1CC[C@]2(C)[C@@H]1[C@H](O)C[C@@H]1[C@@]3(C)CC[C@H](O[C@@H]4O[C@H](CO)[C@@H](O)[C@H](O)[C@H]4O[C@@H]4O[C@H](CO)[C@@H](O)[C@H](O)[C@H]4O)C(C)(C)[C@@H]3CC[C@]12C,Potency,[1],inactive
same,Potency,[2],inactive
same,Potency,[3],inactive
same,Potency,[4],inactive
same,Potency,[5],inactive
same,Potency,[6],inactive
c1nc(NC2CCCCCC2)c2cc(CNC[C@H]3CCCO3)sc2n1,Potency,[1],inactive
same,Potency,[2],inactive
same,Potency,[3],inactive
same,Potency,[4],inactive
same,Potency,[5],inactive
same,Potency,[6],inactive
COc1c(C)c(C(=O)c2ccc(N)c(C(=O)O)c2)n2ccccc12,Potency,[1],inactive
same,Potency,[2],inactive
same,Potency,[3],inactive
same,Potency,[4],4.74 µM (active) and 5.32 µM (active)
same,Potency,[5],9.53 µM (active)
same,Potency,[6],inactive
COc1cc(CC(COC2OC(CO)C(O)C(O)C2O)c2cc(/C=C/CO)cc(OC)c2O)ccc1O (stereo not given),Potency,[1],inactive
same,Potency,[2],inactive
same,Potency,[3],inactive
same,Potency,[4],9.22 µM (active)
same,Potency,[5],inactive
same,Potency,[6],inactive
CN1C(=O)c2ccccc2-n2c(nc3ccccc3c2=O)[C@@]12O[C@H]2c1ccccc1,Potency,[1],inactive
same,Potency,[2],inactive
same,Potency,[3],inactive
same,Potency,[4],inactive
same,Potency,[5],inactive
same,Potency,[6],inactive
C=C(C(=O)OC)C1CCC2(C)C(O[C@@H]3O[C@H](CO)[C@@H](O)[C@H](O)[C@H]3O)CC(=O)C(C)C2C1O (stereo not given in full),Potency,[1],inactive
same,Potency,[2],inactive
same,Potency,[3],inactive
same,Potency,[4],4.12 µM (active)
same,Potency,[5],inactive
same,Potency,[6],inactive
C=C(C(=O)O)[C@@H]1CC=C2CCC[C@H](C)[C@@]2(C)C1,Potency,[1],inactive
same,Potency,[2],inactive
same,Potency,[3],inactive
same,Potency,[4],inactive
same,Potency,[5],inactive
same,Potency,[6],inactive
CC1CCC2(C(=O)OC3OC(COC4OC(CO)C(O)C(O)C4O)C(O)C(O)C3O)CCC3(C)C(=CCC4C5(C)CCC(O)C(C)(C(=O)O)C5CCC43C)C2C1(C)O (stereo not given),Potency,[1],inactive
same,Potency,[2],inactive
same,"activity change, negative = inhibition",[3],-4.02% [at 11.6 µM]
same,"activity change, negative = thiol reactive",[4],18.5% [at 11.5 µM]
same,"activity, negative = inhibition",[5],3.18% [at 11.6 µM]
same,redox activity (% of DA3003),[6],2.59% [at 11.5 µM]
